# Results as given in PubChem BioAssay.
# Activity calls are given as the source filed them.
# Columns and labels:
# [1] = system: Plasmodium falciparum Sir2 (PF13_0152, Sir2A); assay: Plasmodium falciparum Sir2A binding compounds – biochemical, small-molecule microarray, 635 nm fluorescence, primary screen (AID 1098); settings: fluorescence 635 nm, higher = more signal;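 further: score merges spot fluorescence intensity with its signal-to-noise ratio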
# [2] = probe aDKK1 binding to arrayed compounds – biochemical, biotinylated probe, 635/667 nm fluorescence, primary screen (AID 1099); settings: small-molecule microarray, higher = more signal;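 further: score merges 667nm spot fluorescence with signal to noise across triplicate slides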
# [3] = probe aCHRDL2 binding to arrayed compounds – biochemical, biotinylated probe, 635/667 nm fluorescence, primary screen (AID 1100); settings: small-molecule microarray, higher = more signal
# [4] = change in splice reporter luminescence, either direction, cell-based, HEK293, spliceosome inhibition project, primary screen (AID 1101); settings: HEK293 splicing luciferase reporter, 24 h, higher = more signal, called active from +8 up or from −8 down;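 further: HEK293 cells carrying a splicing-competent luciferase reporter gene; test concentration not given here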
# [5] = molecular target: Fibroblast growth factor 10 (Homo sapiens) (UniProt O15520); assay: compounds binding fibroblast growth factor 10 – biochemical, small-molecule microarray, 635 nm fluorescence, primary screen (AID 1102); settings: FGF10 binding, fluorescence 635 nm, higher = more signal
# Fibroblast growth factor 10 (Homo sapiens), sequence (O15520 whole entry, looked up): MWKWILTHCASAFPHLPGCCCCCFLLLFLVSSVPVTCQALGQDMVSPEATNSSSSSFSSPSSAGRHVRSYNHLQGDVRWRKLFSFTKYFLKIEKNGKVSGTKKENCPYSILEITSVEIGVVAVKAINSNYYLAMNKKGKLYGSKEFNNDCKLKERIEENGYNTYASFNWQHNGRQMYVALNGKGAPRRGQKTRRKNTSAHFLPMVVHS
# [6] = system: glycogen synthase kinase-3 (GSK3A per assay name; protocol says GSK3B); assay: compounds binding glycogen synthase kinase-3 – biochemical, small-molecule microarray, 635 nm fluorescence, GSK3A, primary screen (AID 1103); settings: fluorescence 635 nm, higher = more signal; further: the record names both GSK3A and GSK3B
# [7] = molecular target: Epidermal growth factor receptor (Homo sapiens) (UniProt P00533); assay: compounds binding epidermal growth factor receptor – biochemical, small-molecule microarray, 635 nm fluorescence, primary screen (AID 1104); settings: EGFR binding, higher = more signal;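 further: score merges 667 nm emission intensity with spot signal to noise over triplicate slides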
# Epidermal growth factor receptor (Homo sapiens), sequence (P00533 whole entry, looked up): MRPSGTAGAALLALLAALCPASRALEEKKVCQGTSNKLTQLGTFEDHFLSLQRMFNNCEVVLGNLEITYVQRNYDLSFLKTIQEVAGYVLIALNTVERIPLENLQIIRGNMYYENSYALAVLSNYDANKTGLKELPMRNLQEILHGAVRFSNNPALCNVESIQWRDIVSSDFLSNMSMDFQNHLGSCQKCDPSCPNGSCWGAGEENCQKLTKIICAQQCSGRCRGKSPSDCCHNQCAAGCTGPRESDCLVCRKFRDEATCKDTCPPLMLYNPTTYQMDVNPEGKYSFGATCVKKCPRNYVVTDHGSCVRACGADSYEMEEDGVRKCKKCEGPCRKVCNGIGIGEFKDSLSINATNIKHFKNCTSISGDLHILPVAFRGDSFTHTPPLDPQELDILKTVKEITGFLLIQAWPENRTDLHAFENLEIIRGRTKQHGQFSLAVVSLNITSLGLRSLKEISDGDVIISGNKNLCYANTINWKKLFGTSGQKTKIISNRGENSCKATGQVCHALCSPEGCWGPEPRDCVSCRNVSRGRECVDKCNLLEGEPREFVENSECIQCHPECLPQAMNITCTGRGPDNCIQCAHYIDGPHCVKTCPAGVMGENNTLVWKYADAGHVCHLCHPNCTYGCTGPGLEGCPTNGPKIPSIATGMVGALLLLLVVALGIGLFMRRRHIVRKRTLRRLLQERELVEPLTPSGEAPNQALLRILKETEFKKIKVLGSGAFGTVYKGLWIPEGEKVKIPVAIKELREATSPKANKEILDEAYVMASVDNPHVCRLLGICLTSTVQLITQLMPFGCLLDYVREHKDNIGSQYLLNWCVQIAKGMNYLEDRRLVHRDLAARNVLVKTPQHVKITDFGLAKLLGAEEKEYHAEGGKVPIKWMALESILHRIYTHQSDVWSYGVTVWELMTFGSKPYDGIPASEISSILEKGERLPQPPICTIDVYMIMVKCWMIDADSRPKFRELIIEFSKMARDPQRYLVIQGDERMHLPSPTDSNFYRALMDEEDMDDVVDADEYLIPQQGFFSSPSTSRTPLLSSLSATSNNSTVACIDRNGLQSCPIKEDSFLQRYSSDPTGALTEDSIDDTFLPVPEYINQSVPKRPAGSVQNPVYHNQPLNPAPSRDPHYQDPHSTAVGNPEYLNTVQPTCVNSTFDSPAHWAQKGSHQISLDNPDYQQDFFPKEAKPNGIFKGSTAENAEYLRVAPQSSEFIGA
# [8] = molecular target: Follistatin-related protein 3 (Homo sapiens) (UniProt O95633); assay: compounds binding follistatin-related protein 3 – biochemical, small-molecule microarray, 635 nm fluorescence, primary screen (AID 1105); settings: FSTL3 binding, higher = more signal;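 further: score merges emission near 667 nm and signal to noise per printed spot across three slides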
# Follistatin-related protein 3 (Homo sapiens), sequence (O95633 whole entry, looked up): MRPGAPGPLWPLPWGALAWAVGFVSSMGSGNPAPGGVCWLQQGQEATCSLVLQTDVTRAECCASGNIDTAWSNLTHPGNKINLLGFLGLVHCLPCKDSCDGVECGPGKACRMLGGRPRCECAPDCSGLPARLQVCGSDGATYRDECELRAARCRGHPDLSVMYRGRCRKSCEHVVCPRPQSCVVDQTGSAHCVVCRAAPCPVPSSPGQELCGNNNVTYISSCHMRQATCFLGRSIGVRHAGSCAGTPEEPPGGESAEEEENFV
# [9] = molecular target: Dickkopf-related protein 1 (Homo sapiens) (UniProt O94907); assay: small molecules binding DKK1 protein – biochemical, small-molecule microarray, 635 nm fluorescence scan, primary screen (AID 1106); settings: higher = more signal;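 further: score merges emission near 667 nm with signal to noise over three replicate slides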
# Dickkopf-related protein 1 (Homo sapiens), sequence (O94907 whole entry, looked up): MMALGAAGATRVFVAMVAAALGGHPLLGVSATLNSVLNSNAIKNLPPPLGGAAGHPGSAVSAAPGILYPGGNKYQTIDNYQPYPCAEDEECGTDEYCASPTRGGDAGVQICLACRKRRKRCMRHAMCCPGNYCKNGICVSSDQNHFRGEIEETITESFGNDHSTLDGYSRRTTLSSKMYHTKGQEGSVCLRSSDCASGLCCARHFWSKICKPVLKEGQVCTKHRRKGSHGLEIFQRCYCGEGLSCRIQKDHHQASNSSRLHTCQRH
# [10] = system: Inhibin beta A chain (activin A); assay: small molecules binding activin A – biochemical, small-molecule microarray, 635 nm fluorescence scan, primary screen (AID 1107); settings: INHBA, higher = more signal;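 further: mouse activin A protein probed at 4.33 µg/mL on printed slides; score merges bound-protein fluorescence near 667 nm with spot signal-to-noise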
# [11] = system: Human papillomavirus type 1a protein E7 (residues 44-93); assay: small molecules binding HPV E7 44-93 – biochemical, small-molecule microarray, residues 44-93, 635 nm fluorescence, primary screen (AID 1108); settings: fluorescence 635 nm, higher = more signal;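 further: E7 fragment applied at 1 µg/mL in TBST for 1 h at 4 C; score combines spot fluorescence with its signal to noise ratio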
# [12] = hepatitis C replication reporter changes, two-sided – Huh7 cells, luciferase reporter, HCV replication inhibitor project, primary screen (AID 1109); settings: Huh7 HCV replicon luciferase reporter, 48 h; higher = more signal;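 further: huh7 hepatoma cells harbouring a luciferase neomycin HCV replicon reporter; luciferase luminescence as measure of HCV replicon replication; test concentration not given here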
# [13] = molecular target: Left-right determination factor 2 (Homo sapiens) (UniProt O00292); assay: small molecules binding LEFTY2 protein – biochemical, small-molecule microarray, 635 nm fluorescence scan, primary screen (AID 1110); settings: higher = more signal
# Left-right determination factor 2 (Homo sapiens), sequence (O00292 whole entry, looked up): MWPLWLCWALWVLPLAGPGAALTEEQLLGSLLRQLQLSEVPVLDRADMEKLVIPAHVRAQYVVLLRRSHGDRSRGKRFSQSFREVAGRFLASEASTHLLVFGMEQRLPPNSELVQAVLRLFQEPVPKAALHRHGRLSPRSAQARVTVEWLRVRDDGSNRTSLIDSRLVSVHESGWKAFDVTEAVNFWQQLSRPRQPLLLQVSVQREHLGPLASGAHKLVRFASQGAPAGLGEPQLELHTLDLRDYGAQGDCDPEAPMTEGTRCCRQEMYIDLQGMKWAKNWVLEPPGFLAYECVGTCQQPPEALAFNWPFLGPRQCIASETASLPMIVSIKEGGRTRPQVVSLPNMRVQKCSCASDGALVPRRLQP
# [14] = molecular target: Calmodulin-1 (Homo sapiens) (UniProt P0DP23); assay: small molecules binding calmodulin-1 with EGTA – biochemical, small-molecule microarray, Cy5-labelled CALM1, profiling panel (AID 1111); settings: Cy5-CALM1 binding fluorescence, higher = more signal;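 further: labelled calmodulin applied in Tris saline Tween buffer holding calcium plus EGTA and DTT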
# [15] = molecular target: Calmodulin-1 (Homo sapiens) (UniProt P0DP23); assay: small molecules binding Ca-loaded calmodulin-1 – biochemical, small-molecule microarray, Cy5-labelled CALM1, plus calcium, artefact control for SMM control-protein annotation, profiling panel (AID 1112); settings: Cy5-CALM1 binding fluorescence, higher = more signal;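 further: score merges spot fluorescence with signal to noise from triplicate slides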
# [16] = probe aWnt5a binding to arrayed compounds – biochemical, biotinylated probe, 635/667 nm fluorescence, primary screen (AID 1113); settings: small-molecule microarray, higher = more signal;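 further: score merges 667 nm fluorescence intensity with signal-to-noise per printed feature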
# [17] = probe aShh binding to arrayed compounds – biochemical, biotinylated probe, 635/667 nm fluorescence, primary screen (AID 1114); settings: small-molecule microarray, higher = more signal;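 further: probe is biotin-labelled aShh protein from a stem cell growth factor screen; measures binding of labelled protein to compounds printed on the slide; score merges feature fluorescence at 667 nm with signal-to-noise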
# [18] = probe aNog binding to arrayed compounds – biochemical, biotinylated probe, 635/667 nm fluorescence, primary screen (AID 1115); settings: small-molecule microarray, higher = more signal;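 further: probe is biotinylated aNog protein used at 0.15 µg/mL for 1 h at 4 C; z-score combines 667 nm fluorescence of each spot with its signal to noise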
# [19] = molecular target: Torsin-1A-interacting protein 1 (Homo sapiens) (UniProt Q5JTV8); assay: compound microarray binding of lysate hLAP1 – cell lysate, small-molecule microarray, COS7 lysate, 635/667 nm fluorescence, primary screen (AID 1116); settings: 635 nm fluorescence, higher = more signal
# Torsin-1A-interacting protein 1 (Homo sapiens), sequence (Q5JTV8 whole entry, looked up): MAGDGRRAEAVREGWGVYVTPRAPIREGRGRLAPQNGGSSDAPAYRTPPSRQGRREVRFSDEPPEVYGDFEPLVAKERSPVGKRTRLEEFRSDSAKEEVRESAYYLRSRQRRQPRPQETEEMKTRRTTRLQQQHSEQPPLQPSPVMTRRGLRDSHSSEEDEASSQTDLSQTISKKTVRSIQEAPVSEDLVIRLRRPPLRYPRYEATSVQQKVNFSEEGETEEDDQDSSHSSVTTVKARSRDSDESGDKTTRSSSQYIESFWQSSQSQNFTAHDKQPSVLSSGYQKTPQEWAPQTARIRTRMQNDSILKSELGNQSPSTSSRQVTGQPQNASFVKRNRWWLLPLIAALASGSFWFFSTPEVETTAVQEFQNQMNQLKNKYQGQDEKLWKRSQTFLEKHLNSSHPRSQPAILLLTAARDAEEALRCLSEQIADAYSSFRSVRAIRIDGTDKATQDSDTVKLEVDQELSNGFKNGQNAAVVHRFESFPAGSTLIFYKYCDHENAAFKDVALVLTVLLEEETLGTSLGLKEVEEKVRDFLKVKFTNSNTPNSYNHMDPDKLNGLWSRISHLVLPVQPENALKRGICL
# [20] = molecular target: Alpha-bungarotoxin (Bungarus multicinctus) (UniProt P60615); assay: compounds binding labelled alpha-BTX control protein – biochemical, small-molecule microarray, Alexa647 label, 635/667 nm fluorescence, artefact control for SMM control protein annotation, profiling panel (AID 1117); settings: alpha-BTX-A647 binding fluorescence, higher = more signal
# Alpha-bungarotoxin (Bungarus multicinctus), sequence (P60615 whole entry, looked up): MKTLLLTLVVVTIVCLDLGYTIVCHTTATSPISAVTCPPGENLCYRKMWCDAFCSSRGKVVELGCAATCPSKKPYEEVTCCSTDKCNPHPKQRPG
SMILES,composite z-score [1],composite z-score [2],composite z-score [3],z-score [4],composite z-score [5],composite z-score [6],composite z-score [7],composite z-score [8],composite z-score [9],composite z-score [10],composite z-score [11],z-score [12],composite z-score [13],composite z-score [14],composite z-score [15],composite z-score [16],composite z-score [17],composite z-score [18],composite z-score [19],composite z-score [20]
COC(=O)[C@@]1(Cc2ccccc2N=[N+]=[N-])N=C(c2ccc(OCCCO)cc2)O[C@H]1c1ccccc1N=[N+]=[N-],1.52,0.793,1,7.07 (inactive),0.386,0.65,-0.098,0.419,0.0345,1.31,0.193,-3.4,-0.182,0.178,-0.62,0.027,-0.064,1.05,0.435,0.726
CCCNC(=O)[C@@]1(c2ccc([N+](=O)[O-])cc2)CC(=O)N(C2CCCCC2)[C@@H]1c1ccc(CO)cc1,0.472,0.175,0.39,-0.867 (inactive),0.946,1.22,0.237,0.869,0.301,0.254,1.5,-0.887,0.357,0.653,-0.0681,-0.0285,0.446,-0.0216,1.2,0.764
COC(=O)c1c2oc(c1C(=O)OC)C(=O)N(C)Cc1cn(nn1)C[C@H](Cc1ccccc1)NC(=O)N[C@H](CO)CC2,-0.595,-0.349,-0.264,0.322 (inactive),-0.591,-0.94,-0.694,-0.269,-0.316,-0.0248,-1.07,-1.18,-0.683,-0.633,-0.197,-0.246,-0.154,-0.299,-0.641,-0.277
C=CCC(OC(C)=O)[C@@H]1[C@@H](N(Cc2ccc(-c3ccccc3)cc2)C(=O)Cc2ccc(F)cc2)c2cc(OCCCO)ccc2N1C(=O)Cc1ccc(OC)cc1 (stereo not given in full),-0.383,-0.129,0.0545,-0.599 (inactive),-0.0269,0.0082,-0.244,0.359,-0.139,1.14,-0.0218,-0.71,0.0922,0.498,-0.124,-0.0478,-0.343,-0.394,-0.002,0.215
COc1ccc([Si](C)(C)[C@@H]2[C@@H](CCO)O[C@]3(C(=O)N(Cc4ccc(N5CCCCC5=O)cc4)c4ccccc43)[C@H]2C)cc1,1.15,-0.128,-0.756,-1.73 (inactive),1.21,0.83,0.336,0.87,0.562,0.669,-0.0334,-5.11,0.216,0.121,0.188,-0.0758,0.191,0.0989,0.467,0.0967
C=CCC(OC(C)=O)[C@@H]1[C@@H](N(Cc2ccc(-c3cccc(C(F)(F)F)c3)o2)C(=O)c2ccc(-c3ccccc3)cc2)c2cc(OCCCO)ccc2N1C(=O)c1ccc2ccccc2n1 (stereo not given in full),-0.219,0.148,0.202,0.39 (inactive),0.129,-0.587,-0.049,0.472,-0.0126,1.28,-0.252,0.177,-0.122,-0.227,0.623,0.0437,0.112,-0.139,-0.2,-0.386
COCCOC(=O)N1C(=O)[C@@]2(c3cc(C#CCCO)ccc31)[C@H](c1ccccc1OCCO)N1[C@H](c3ccccc3)[C@H](c3ccccc3)OC(=O)[C@H]1[C@@H]2C(=O)Nc1nc2ccccc2s1,1.5,0.95,0.856,-0.713 (inactive),0.689,1.2,0.397,0.966,0.635,0.46,0.323,-1.65,0.558,1.39,0.704,-0.0519,0.173,0.429,1.62,2.29
COCCOC(=O)N1C(=O)[C@@]2(c3cc(C#Cc4ccc(OC)cc4)ccc31)[C@H](c1ccccc1OCCO)N1[C@H](c3ccccc3)[C@H](c3ccccc3)OC(=O)[C@H]1[C@@H]2C(=O)N1CCCCCCC1,1.2,2.8,1.79,-1.38 (inactive),1.29,1.34,1.49,1.61,2.12,1.91,1.03,-1.36,1.17,2.84,1.6,1.26,2.59,3.38,5.26,1.8
COC(=O)c1c(CC[C@@H](CO)NC(=O)N2CCC[C@H]2Cn2cc(Cc3ccccc3)nn2)oc(C(C)=O)c1C(=O)OC,0.787,-0.0956,-0.553,-0.311 (inactive),0.572,0.0908,-0.0867,0.92,0.135,0.268,0.916,0.139,-0.0041,-0.128,-0.658,-0.0778,-0.167,0.113,0.0411,0.17
O=C(CS)NCCCCCNC(=O)[C@@H]1C[C@@H]2C(=O)N3CCC[C@H]3C(=O)N2[C@@H]1c1cccc(OCCO)c1,1.47,-0.137,0.468,0.501 (inactive),0.453,0.649,0.196,-0.596,0.292,-0.525,1.42,-0.367,-0.429,1.39,-1.29,-0.073,-0.16,-0.565,1.76,1.14
CC(=O)NCCCC[C@@H]1NC(=O)[C@H]2C[C@@H](C(=O)NCCCC[N+](C)(C)C)[C@@H](c3cccc(OCCO)c3)N2C1=O,0.0726,0.186,-0.201,-0.307 (inactive),1.37,0.536,1.17,1.54,1.83,-0.416,-0.194,-1.08,1.47,-2.42,-1.62,0.027,0.0121,-0.122,1.04,0.604
C=C(C)c1cc2c(c(CCCCCC)n1)[Si](C(C)C)(C(C)C)OC2,-0.491,-0.304,0.149,-0.392 (inactive),-1.04,-1.18,-1.01,-1.24,-1.31,0.138,-1.01,-0.35,-1.08,-0.689,0.603,-0.145,-0.123,-0.295,-1.07,-0.676
OCC1CC(c2ccccc2)=NO1 (stereo not given),0.0686,-0.217,-0.354,-0.0813 (inactive),0.0912,0.0016,0.37,-0.0588,0.473,0.685,-1.07,0.381,0.43,-0.759,-0.445,-0.0084,-0.248,0.21,0.19,-0.0251
COC(=O)[C@@]1(Cc2ccccc2)[C@H]2c3cc(C(=O)N(C)C)n(CCN4CNCC4=O)c3C[C@H]2CN1C(=O)c1ccccc1,1.59,1.38,1.31,1.25 (inactive),-0.243,-0.604,-1.71,-0.618,-1.59,0.433,-0.5,0.188,-1.47,2.98,-2.29,0.401,0.0183,1.99,4.42,3.12
C=CCC(OC(C)=O)[C@@H]1[C@@H](N(Cc2cc3ccccc3o2)C(=O)Cc2ccc(F)cc2)c2cc(OCCCO)ccc2N1C(=O)c1ccc2ccccc2c1 (stereo not given in full),-0.365,-0.0572,0.165,0.111 (inactive),-0.234,-0.711,0.0137,0.331,0.0521,1.04,-0.722,-1.18,-0.453,-0.478,-0.06,-0.0843,0.179,-0.24,0.0682,1.29
